Reference: the supplement of paper PMC11006884
The full data set covers some 6,500 targets. This sample favours those with a hit. About 2% of all pairs of compound and target were hits.

compound: COC(=O)C#Cc1ccccc1 [methyl 3-phenylpropiolate]; test: log2 ratio of iodoacetamide-alkyne labeling of the cysteine site, DMSO over compound (competition); higher = stronger covalent engagement of the cysteine by the compound, active = 1 or more; conditions: 500 µM; treatment time 1 h; system: HEK293T cell lysate
How it was run: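 Electrophile (500 µM) or vehicle was added to HEK293T lysate (2 mg/mL) for 1 h at ambient temperature before iodoacetamide alkyne labelling (1 h) and click coupling to sCIP-TMT reagents. After pooling, overnight trypsin digestion at 37 °C, streptavidin enrichment and acid elution, peptides were measured by Orbitrap Eclipse LC-MS/MS with FAIMS and quantified in FragPipe. Each cysteine's log2 competition ratio compares mean control-channel with mean compound-channel reporter intensity, control over compound. Data came from duplicate channels across three replicates, excluding cysteines quantified in only one replicate.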

With NCAPH2 C342 (UniProt Q6IBW4) as the target, how does the “log2 ratio of iodoacetamide-alkyne labeling” value (“log2 ratio” below) read?
The value was 1.07 (active).

For SND1 C96 (UniProt Q7KZF4), which “log2 ratio” value is on record?
Its value is 0.115 (inactive).

UniProt Q96L50_C246 was tested. Which “log2 ratio” value did it give?
The value was 0.109 (inactive).

Which “log2 ratio” value does the source give for UniProt Q8WYL5_C626 here?
Its value is 1.19 (active).

With PBK C112 (UniProt Q96KB5) as the target, how does the “log2 ratio” value read?
The value was 0.35 (inactive).

With CNN2 C175 (UniProt Q99439) as the target, how does the “log2 ratio” value read?
Its value is 1.04 (active).

How did the “log2 ratio” value turn out when SETD7 C200 (UniProt Q8WTS6) was run?
The value was 0.34 (inactive).

For CPNE1 C53 (UniProt Q99829), which “log2 ratio” value is on record?
Its value is -0.0731 (inactive).

For LGMN C219 (UniProt Q99538), which “log2 ratio” value is on record?
Its value is 0.865 (inactive).

For TET2 C332 (UniProt Q6N021), which “log2 ratio” value is on record?
Its value is 0.594 (inactive).

How did the “log2 ratio” value turn out when ATXN7L3B C75 (UniProt Q96GX2) was run?
The value was 1.03 (active).

For HEATR6 C360 (UniProt Q6AI08), which “log2 ratio” value is on record?
Its value is 0.657 (inactive).

For UniProt Q6ZS17_C1137, which “log2 ratio” value is on record?
Its value is 0.0366 (inactive).

For SIN3A C486 (UniProt Q96ST3), which “log2 ratio” value is on record?
The value was -0.0562 (inactive).

For NUP205 C877 (UniProt Q92621), which “log2 ratio” value is on record?
Its value is 0.102 (inactive).

CCDC117 C81 (UniProt Q8IWD4) was tested. Which “log2 ratio” value did it give?
Its value is 1.66 (active).

How did the “log2 ratio” value turn out when WDFY2 C290 (UniProt Q96P53) was run?
The value was -0.231 (inactive).

Which “log2 ratio” value does the source give for PIK3R4 C899 (UniProt Q99570) here?
Its value is 0.087 (inactive).

For MACROD1 C199 (UniProt Q9BQ69), which “log2 ratio” value is on record?
The value was -0.0967 (inactive).

With UniProt Q96BD8_C10 as the target, how does the “log2 ratio” value read?
Its value is 0.363 (inactive).

How did the “log2 ratio” value turn out when SPAG5 C1035 (UniProt Q96R06) was run?
Its value is 0.251 (inactive).

For KIAA2013 C185 (UniProt Q8IYS2), which “log2 ratio” value is on record?
Its value is 0.14 (inactive).

Which “log2 ratio” value does the source give for EP400 C162 (UniProt Q96L91) here?
Its value is 0.339 (inactive).

For ANKRD11 C1845 (UniProt Q6UB99), which “log2 ratio” value is on record?
Its value is 1.24 (active).

How did the “log2 ratio” value turn out when NCAPG C202 (UniProt Q9BPX3) was run?
The value was 0.0426 (inactive).

With UniProt Q8WZA9_C504 as the target, how does the “log2 ratio” value read?
Its value is 0.0403 (inactive).

Which “log2 ratio” value does the source give for HIST2H3A C111 (UniProt Q71DI3) here?
The value was 0.0441 (inactive).

NGLY1 C197 (UniProt Q96IV0) was tested. Which “log2 ratio” value did it give?
The value was 0.0457 (inactive).

How did the “log2 ratio” value turn out when NOC3L C683 (UniProt Q8WTT2) was run?
Its value is 0.191 (inactive).

UniProt Q8NFC6_C686 was tested. Which “log2 ratio” value did it give?
Its value is 0.47 (inactive).

Which “log2 ratio” value does the source give for ACO2 C385 (UniProt Q99798) here?
The value was 1.66 (active).

For AKAP1 C376 (UniProt Q92667), which “log2 ratio” value is on record?
Its value is 1.15 (active).

With SNF8 C72 (UniProt Q96H20) as the target, how does the “log2 ratio” value read?
The value was 0.2 (inactive).

How did the “log2 ratio” value turn out when DHX30 C461 (UniProt Q7L2E3) was run?
The value was 0.193 (inactive).

With ATPAF1 C321 (UniProt Q5TC12) as the target, how does the “log2 ratio” value read?
The value was 0.464 (inactive).
